Assay [1] relates to PRMT1 (protein arginine N-methyltransferase 1). As to the kind of experiment: PRMT1 binders on small-molecule microarrays, primary screen, biochemical, small-molecule microarray, 635 nm fluorescence (AID 1088).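 Note: binding of Prmt1 protein to compounds spotted on small-molecule microarray slides.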 As to conditions: small-molecule microarray binding, higher = more signal.
Assay [2] can be described thus: yeast growth modulation, basal conditions, primary screen, YJM789 clinical isolate, OD600, 24 h (AID 1089).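 Note: growth of clinical yeast isolate S. cerevisiae YJM 789 seeded 1000 cells per well; test concentration not given here.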 As to conditions: S. cerevisiae YJM789 growth, higher = more signal, called active from +8 up or from −8 down.
Assay [3] can be described thus: fission yeast growth modulation, primary screen, strain 972, OD600, 24 h, no modulator (AID 1090).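 Note: basal condition with compound alone and no growth modifier present; test concentration not given here.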 The following applies: S. pombe 972 growth, higher = more signal, called active from +8 up or from −8 down.
A short description of assay [4]: S. cerevisiae growth modulation with rapamycin, primary screen, strain BY4716, OD600, 96 h (AID 1091). Note: test concentration not given here. As to conditions: higher = more signal, called active from +8 up or from −8 down.
Assay [5] concerns the target Torsin-1A-interacting protein 2 (Homo sapiens) (UniProt Q8NFQ8). Nature of the assay: LULL1 binders on small-molecule microarray, primary screen, cell lysate, human LULL1 lysate, 635/667 nm fluorescence (AID 1092).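 Note: probe is lysate of COS7 cells overexpressing human LULL1; score merges per-feature 667 nm fluorescence with signal-to-noise.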 The following applies: hLULL1 lysate binding, 635 nm fluorescence, higher = more signal.
Assay [6] in a line: E. coli growth modulation, two-sided OD650, primary screen, E. coli filamentation project, strain DRC41, 24 h (AID 1093).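 Note: MC1000 strain lacking acrAB efflux and sulA so SOS filamentation is blocked; test concentration not given here.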 The following applies: OD650, 24 h, higher = more signal, called active from +8 up or from −8 down.
A short description of assay [7]: small-molecule microarray binders of probe aLefty2, primary screen, biochemical, biotinylated probe, 635/667 nm fluorescence (AID 1094).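 Note: score merges spot fluorescence near 667 nm with spot signal-to-noise ratio.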 As to conditions: higher = more signal.
The test system of assay [8] is Noggin (protein binding on small-molecule microarray). Nature of the assay: Noggin binders on small-molecule microarray, primary screen, biochemical, 635/667 nm fluorescence (AID 1095).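 Note: score merges 667 nm feature fluorescence with signal to noise over triplicate slides.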 The following applies: 635 nm fluorescence, higher = more signal.
Assay [9] concerns the target Neurogenic locus notch homolog protein 3 (Homo sapiens) (UniProt Q9UM47). Nature of the assay: NOTCH3 binders on small-molecule microarray, primary screen, biochemical, 635/667 nm fluorescence (AID 1096). The following applies: NOTCH3 binding, 635 nm fluorescence, higher = more signal.
The nature of assay [10]: small-molecule microarray binders of probe aEGFR, primary screen, biochemical, biotinylated probe, 635/667 nm fluorescence (AID 1097).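 Note: probe is a biotinylated anti-EGFR antibody binding compounds printed on slides; score combines fluorescence near 667 nm and signal to noise of each spot.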 The following applies: higher = more signal.
Assay [11] has as its system Plasmodium falciparum Sir2 (PF13_0152, Sir2A). Nature of the assay: pfSir2 binders on small-molecule microarrays, primary screen, biochemical, small-molecule microarray, 635 nm fluorescence (AID 1098).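 Note: score merges spot fluorescence intensity with its signal-to-noise ratio.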 The following applies: small-molecule microarray binding, fluorescence 635 nm; higher = more signal.
Assay [12] can be described thus: small-molecule microarray binders of probe aDKK1, primary screen, biochemical, biotinylated probe, 635/667 nm fluorescence (AID 1099).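 Note: score merges 667nm spot fluorescence with signal to noise across triplicate slides; reference of the scale not given here.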 As to conditions: higher = more signal.
The nature of assay [13]: small-molecule microarray binders of probe aCHRDL2, primary screen, biochemical, biotinylated probe, 635/667 nm fluorescence (AID 1100). As to conditions: higher = more signal.
Assay [14] in a line: splicing luciferase reporter signal modulators, primary screen, spliceosome inhibition project, cell-based, HEK293, splice +/- reporter (AID 1101).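 Note: HEK293 cells carrying a splicing-competent luciferase reporter gene; test concentration not given here.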 As to conditions: luminescence, 24 h, higher = more signal, called active from +8 up or from −8 down.
The target in assay [15] is Fibroblast growth factor 10 (Homo sapiens) (UniProt O15520). Nature of the assay: FGF10 binders on small-molecule microarrays, primary screen, biochemical, small-molecule microarray, 635 nm fluorescence (AID 1102). The following applies: FGF10 binding, fluorescence 635 nm, higher = more signal.
Sequence of Fibroblast growth factor 10 (Homo sapiens) (O15520 whole entry, looked up): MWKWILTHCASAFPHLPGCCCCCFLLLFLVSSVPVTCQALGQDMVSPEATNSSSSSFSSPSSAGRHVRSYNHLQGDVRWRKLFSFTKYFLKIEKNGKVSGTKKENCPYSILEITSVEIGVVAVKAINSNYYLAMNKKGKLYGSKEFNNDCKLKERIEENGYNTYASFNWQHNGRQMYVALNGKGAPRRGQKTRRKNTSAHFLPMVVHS
Assay [16] deals with glycogen synthase kinase-3 (GSK3A per assay name; protocol says GSK3B). As to the kind of experiment: GSK3 binders on small-molecule microarrays, primary screen, biochemical, small-molecule microarray, 635 nm fluorescence, GSK3A (AID 1103). Note: the record names both GSK3A and GSK3B. As to conditions: small-molecule microarray binding, fluorescence 635 nm; higher = more signal.
Assay [17] has as its target Epidermal growth factor receptor (Homo sapiens) (UniProt P00533). As to the kind of experiment: EGFR binders on small-molecule microarrays, primary screen, biochemical, small-molecule microarray, 635 nm fluorescence (AID 1104).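 Note: score merges 667 nm emission intensity with spot signal to noise over triplicate slides.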 As to conditions: EGFR binding, higher = more signal.
The target of assay [18] is Follistatin-related protein 3 (Homo sapiens) (UniProt O95633). As to the kind of experiment: FSTL3 binders on small-molecule microarrays, primary screen, biochemical, small-molecule microarray, 635 nm fluorescence (AID 1105).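 Note: score merges emission near 667 nm and signal to noise per printed spot across three slides.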 The following applies: FSTL3 binding, higher = more signal.
Sequence of Follistatin-related protein 3 (Homo sapiens) (O95633 whole entry, looked up): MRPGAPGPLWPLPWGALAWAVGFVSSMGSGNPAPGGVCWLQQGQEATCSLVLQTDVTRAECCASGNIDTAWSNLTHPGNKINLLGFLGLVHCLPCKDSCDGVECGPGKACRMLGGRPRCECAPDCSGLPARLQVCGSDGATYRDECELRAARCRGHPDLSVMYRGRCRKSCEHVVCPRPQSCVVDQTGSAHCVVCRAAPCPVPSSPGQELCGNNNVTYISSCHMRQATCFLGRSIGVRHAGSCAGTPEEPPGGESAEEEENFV
The target in assay [19] is Dickkopf-related protein 1 (Homo sapiens) (UniProt O94907). Nature of the assay: DKK1 binders on small-molecule microarrays, primary screen, biochemical, small-molecule microarray, 635 nm fluorescence scan (AID 1106).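 Note: score merges emission near 667 nm with signal to noise over three replicate slides.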 As to conditions: DKK1 binding, higher = more signal.
Sequence of Dickkopf-related protein 1 (Homo sapiens) (O94907 whole entry, looked up): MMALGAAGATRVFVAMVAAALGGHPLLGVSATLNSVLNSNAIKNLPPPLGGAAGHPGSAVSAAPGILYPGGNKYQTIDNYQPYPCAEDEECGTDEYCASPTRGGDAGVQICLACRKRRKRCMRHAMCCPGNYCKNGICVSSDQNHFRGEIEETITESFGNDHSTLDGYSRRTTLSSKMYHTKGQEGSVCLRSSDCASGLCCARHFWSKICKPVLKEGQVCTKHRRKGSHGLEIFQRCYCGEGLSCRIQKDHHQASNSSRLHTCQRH
For assay [20], the system named is Inhibin beta A chain (activin A). Nature of the assay: INHBA (activin A) binders on microarrays, primary screen, biochemical, small-molecule microarray, 635 nm fluorescence scan (AID 1107).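 Note: mouse activin A protein probed at 4.33 µg/mL on printed slides; score merges bound-protein fluorescence near 667 nm with spot signal-to-noise.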 As to conditions: small-molecule microarray binding, higher = more signal.

Structures are written as SMILES. Calls of active or inactive are those of the source.

Sequence of Torsin-1A-interacting protein 2 (Homo sapiens) (Q8NFQ8 whole entry, looked up): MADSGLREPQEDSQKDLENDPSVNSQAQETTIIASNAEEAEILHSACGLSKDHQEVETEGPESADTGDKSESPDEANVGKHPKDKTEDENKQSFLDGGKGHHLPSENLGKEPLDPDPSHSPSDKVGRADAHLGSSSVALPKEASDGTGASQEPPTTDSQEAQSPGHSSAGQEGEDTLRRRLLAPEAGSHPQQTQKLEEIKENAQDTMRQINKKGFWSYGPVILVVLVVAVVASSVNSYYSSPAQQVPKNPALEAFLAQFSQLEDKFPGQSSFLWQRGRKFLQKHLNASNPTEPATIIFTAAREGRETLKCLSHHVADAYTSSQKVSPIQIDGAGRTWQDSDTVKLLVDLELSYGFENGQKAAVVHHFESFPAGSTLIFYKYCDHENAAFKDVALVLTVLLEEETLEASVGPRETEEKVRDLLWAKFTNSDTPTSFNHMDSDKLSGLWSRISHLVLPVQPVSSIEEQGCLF
Sequence of Neurogenic locus notch homolog protein 3 (Homo sapiens) (Q9UM47 whole entry, looked up): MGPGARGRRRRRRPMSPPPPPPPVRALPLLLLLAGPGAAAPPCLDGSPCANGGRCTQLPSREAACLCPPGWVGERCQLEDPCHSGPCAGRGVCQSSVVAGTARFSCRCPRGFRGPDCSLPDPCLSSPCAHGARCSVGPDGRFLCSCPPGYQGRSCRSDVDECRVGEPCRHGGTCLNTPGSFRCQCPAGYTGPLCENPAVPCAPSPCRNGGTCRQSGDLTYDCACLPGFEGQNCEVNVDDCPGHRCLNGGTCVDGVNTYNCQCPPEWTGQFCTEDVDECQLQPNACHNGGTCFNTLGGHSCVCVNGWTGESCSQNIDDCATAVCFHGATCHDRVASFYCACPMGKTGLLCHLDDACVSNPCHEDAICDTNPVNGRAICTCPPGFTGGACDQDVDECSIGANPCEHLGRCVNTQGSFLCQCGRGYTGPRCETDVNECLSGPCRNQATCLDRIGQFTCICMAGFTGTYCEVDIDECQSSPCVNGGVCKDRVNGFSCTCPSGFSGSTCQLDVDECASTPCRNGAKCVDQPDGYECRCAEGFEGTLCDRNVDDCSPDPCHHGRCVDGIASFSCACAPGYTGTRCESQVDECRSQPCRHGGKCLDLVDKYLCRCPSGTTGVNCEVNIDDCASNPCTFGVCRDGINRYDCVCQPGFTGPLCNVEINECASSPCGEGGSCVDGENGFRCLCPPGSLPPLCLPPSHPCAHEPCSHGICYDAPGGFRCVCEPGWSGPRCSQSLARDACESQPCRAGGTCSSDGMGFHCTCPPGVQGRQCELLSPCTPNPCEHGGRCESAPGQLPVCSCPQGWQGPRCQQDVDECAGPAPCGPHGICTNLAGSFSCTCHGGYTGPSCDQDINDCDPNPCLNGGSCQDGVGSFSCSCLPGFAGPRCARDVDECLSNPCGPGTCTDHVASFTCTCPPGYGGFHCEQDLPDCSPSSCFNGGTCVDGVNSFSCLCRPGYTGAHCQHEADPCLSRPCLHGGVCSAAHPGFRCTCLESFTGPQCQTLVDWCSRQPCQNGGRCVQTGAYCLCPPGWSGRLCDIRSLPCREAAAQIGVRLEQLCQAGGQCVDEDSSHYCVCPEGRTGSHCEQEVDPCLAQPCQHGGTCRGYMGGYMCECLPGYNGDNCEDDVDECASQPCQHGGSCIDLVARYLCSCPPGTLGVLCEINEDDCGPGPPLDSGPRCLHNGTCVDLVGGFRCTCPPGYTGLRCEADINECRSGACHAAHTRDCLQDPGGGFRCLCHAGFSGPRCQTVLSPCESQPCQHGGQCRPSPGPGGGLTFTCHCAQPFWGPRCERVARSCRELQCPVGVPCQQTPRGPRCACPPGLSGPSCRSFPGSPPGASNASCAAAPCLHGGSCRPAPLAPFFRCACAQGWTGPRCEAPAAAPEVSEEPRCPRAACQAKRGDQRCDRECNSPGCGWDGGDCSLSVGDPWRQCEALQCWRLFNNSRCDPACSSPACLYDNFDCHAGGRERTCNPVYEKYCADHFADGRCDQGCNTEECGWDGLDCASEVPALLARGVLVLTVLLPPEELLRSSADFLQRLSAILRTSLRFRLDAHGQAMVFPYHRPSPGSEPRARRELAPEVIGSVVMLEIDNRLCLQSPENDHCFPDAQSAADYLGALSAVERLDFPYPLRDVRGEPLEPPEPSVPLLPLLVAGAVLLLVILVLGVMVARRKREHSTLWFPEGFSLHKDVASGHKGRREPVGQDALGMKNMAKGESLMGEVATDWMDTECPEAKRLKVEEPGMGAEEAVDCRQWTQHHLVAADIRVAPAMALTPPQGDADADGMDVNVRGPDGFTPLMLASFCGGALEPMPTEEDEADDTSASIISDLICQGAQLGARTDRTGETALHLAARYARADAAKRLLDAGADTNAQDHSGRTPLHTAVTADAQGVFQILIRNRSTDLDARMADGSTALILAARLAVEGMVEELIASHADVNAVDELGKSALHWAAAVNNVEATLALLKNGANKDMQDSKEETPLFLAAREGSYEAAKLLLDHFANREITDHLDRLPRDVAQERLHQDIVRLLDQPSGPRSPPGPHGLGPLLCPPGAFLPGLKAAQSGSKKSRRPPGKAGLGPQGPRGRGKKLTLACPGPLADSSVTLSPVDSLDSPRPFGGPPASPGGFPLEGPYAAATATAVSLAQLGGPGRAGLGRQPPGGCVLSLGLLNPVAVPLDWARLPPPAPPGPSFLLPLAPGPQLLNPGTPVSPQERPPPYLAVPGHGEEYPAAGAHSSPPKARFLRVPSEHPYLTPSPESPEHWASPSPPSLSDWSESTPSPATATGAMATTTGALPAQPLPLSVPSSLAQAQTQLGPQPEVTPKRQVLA
Sequence of Epidermal growth factor receptor (Homo sapiens) (P00533 whole entry, looked up): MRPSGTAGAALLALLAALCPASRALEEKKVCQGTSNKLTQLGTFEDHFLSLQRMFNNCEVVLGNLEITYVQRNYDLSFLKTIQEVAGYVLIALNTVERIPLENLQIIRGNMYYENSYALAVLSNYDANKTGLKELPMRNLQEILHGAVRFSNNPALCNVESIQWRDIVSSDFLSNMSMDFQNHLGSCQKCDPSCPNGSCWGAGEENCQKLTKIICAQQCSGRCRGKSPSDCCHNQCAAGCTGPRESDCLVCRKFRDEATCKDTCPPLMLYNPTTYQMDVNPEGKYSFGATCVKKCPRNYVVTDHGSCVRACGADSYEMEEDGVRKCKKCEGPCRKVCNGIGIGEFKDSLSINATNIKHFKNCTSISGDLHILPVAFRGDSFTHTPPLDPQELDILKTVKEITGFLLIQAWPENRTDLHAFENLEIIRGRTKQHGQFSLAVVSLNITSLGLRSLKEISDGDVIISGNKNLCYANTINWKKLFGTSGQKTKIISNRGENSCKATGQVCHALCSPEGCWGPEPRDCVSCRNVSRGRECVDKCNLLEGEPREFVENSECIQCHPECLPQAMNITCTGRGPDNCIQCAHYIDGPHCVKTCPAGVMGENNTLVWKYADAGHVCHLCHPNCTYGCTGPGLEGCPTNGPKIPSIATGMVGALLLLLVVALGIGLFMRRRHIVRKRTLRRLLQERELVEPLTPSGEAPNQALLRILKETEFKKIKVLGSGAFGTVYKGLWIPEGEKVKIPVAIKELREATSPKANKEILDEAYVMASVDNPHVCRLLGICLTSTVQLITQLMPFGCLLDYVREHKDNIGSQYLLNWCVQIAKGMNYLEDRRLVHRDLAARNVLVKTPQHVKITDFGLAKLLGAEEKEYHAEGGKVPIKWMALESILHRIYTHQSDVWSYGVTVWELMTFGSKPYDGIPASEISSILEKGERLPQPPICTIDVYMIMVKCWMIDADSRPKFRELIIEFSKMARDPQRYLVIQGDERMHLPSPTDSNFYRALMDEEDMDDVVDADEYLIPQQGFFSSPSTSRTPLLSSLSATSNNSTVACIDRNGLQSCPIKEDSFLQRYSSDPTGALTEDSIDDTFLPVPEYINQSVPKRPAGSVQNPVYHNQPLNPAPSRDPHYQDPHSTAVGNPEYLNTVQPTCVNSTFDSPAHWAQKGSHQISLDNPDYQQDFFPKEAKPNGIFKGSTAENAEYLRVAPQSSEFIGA

With `CO[C@@H]1COC(=O)CC=C[C@@H](C)[C@@H]2C=C[C@H](O)[C@@H](COC(=O)CC=C[C@H]1C)O2`, the composite z-score in assay [1] is 1.56; in [5], -0.664; in assay [7] it was -0.123; in assay [8], 1.47; in [9] it was 0.276; in assay [10], 0.0651. Further, the composite z-score in assay [11] was 0.643; in assay [12] it was -0.438; in assay [13] it was -1.25; in [15] it was 0.602; in assay [16], 1.02; in [17] it was 1.2. In addition, the composite z-score in assay [18] turned out to be 1.52; in assay [19] it was 1.66; in assay [20], 1.73. The z-score is -0.48 (inactive) in [2]; -0.636 (inactive) in assay [3]; -0.922 (inactive) in assay [4]; 0.713 (inactive) in [6]; -0.383 (inactive) in assay [14].
For `CCOC(=O)[C@H](Cc1ccccc1)NC(=O)CCC1CC(OC(=O)NCc2cccc3ccccc23)CC2(CCCC(COC(=O)NCc3cccc(C(F)(F)F)c3)O2)O1` (stereo not given in full), the composite z-score in assay [1] was 0.176; in assay [5], 1.48; in [7], -0.217; in assay [8], 0.0178; in assay [9] it was 0.212; in assay [10], -0.114. Besides, the composite z-score is 0.532 in assay [11]; -0.181 in assay [12]; -0.172 in assay [13]; 0.152 in [15]; -0.189 in assay [16]; -0.185 in [17]. Besides, the composite z-score in [18] was -0.278; in assay [19], 0.025; in [20], -0.151. The z-score is 0.655 (inactive) in assay [2]; 0.611 (inactive) in assay [3]; 1.67 (inactive) in assay [4]; -0.353 (inactive) in [6]; -0.247 (inactive) in [14].
Regarding `CO[C@H]1COC(=O)CCC[C@@H](C)[C@H](OC)COC(=O)[C@@H]2CCCN2C(=O)CC=C[C@@H]1C`, the composite z-score was 1.53 in assay [1]; -1.77 in [5]; -0.183 in assay [7]; 1.82 in [8]; 0.473 in [9]; 0.0869 in assay [10]. Also, the composite z-score in [11] is 1.78; in [12], -0.313; in [13], -0.959; in assay [15], 0.269; in assay [16], 0.482; in assay [17], 0.802. For the same compound, the composite z-score is 1.02 in assay [18], 1.16 in [19] and 1.26 in [20]. In addition, the z-score was -0.671 (inactive) in [2]; 0.044 (inactive) in assay [3]; -0.986 (inactive) in assay [4]; -0.476 (inactive) in assay [6]; -0.599 (inactive) in assay [14].
On to `COC(=O)[C@H](C)NC(=O)CCC1CC(OC(=O)NCCc2ccc(F)cc2)CC2(CCCC(COC(=O)NCCC(C)C)O2)O1` (stereo not given in full), for which the composite z-score in assay [1] was 0.173; in assay [5], 2.22; in [7], -0.209; in assay [8], 1.06; in assay [9] it was 0.49; in [10] it was -0.111. Also, the composite z-score in [11] was 0.597; in assay [12], -0.185; in assay [13], -0.269; in assay [15], 0.866; in [16] it was -0.102; in assay [17], 0.0797. Moreover, the composite z-score in assay [18] was 0.961; in assay [19], 0.0468; in assay [20] it was 0.299. Further, the z-score in assay [2] is -1.79 (inactive); in assay [3] it was -0.148 (inactive); in [4], -0.104 (inactive); in [6], -0.641 (inactive); in [14] it was -1.56 (inactive).
For `COC(=O)[C@@H]1CC[C@H](C)[C@@H](c2ccc(C)cc2)N1C(=O)c1ccc(C=NOC[C@@H](C)[C@H](OCc2ccccc2)C(C)C)cc1`, the composite z-score in [1] is 1.55; in assay [5], 1.3; in [7], -0.244; in [8], 0.573; in assay [9], 1.09; in assay [10] it was 0.102. In addition, the composite z-score in [11] was 0.854; in assay [12] it was 0.0975; in assay [13], -0.233; in assay [15] it was 0.532; in assay [16] it was 1.16; in assay [17], 0.814. Also, the composite z-score in [18] was 0.804; in assay [19], 0.414; in assay [20] it was -0.182. Further, the z-score in [2] was -2.56 (inactive); in [3] it was -6.29 (inactive); in assay [4], -1.51 (inactive); in assay [6], 0.862 (inactive); in assay [14], -1.12 (inactive).

Values taken from PubChem BioAssay.
